Among all 340,000 compounds or so, about 3,300 (0.97%) were called active. The entries come from a sample that favours actives as a whole. Unmarked numbers belong to inactive results.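 The calls were made as follows: active = inhibition above the mean over all tested compounds plus 3 SD (cut at about 30% in these data); inactive = the rest.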

This experiment has as its target Platelet-activating factor acetylhydrolase 2, cytoplasmic (Homo sapiens) (UniProt Q99487). In words: PAFAH2 enzyme inhibitors, primary screen, biochemical, fluorescence polarization, human (AID 492956).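 Also: inhibitors block probe labeling of enzyme so polarization drops; 0% = enzyme with DMSO and 100% = wells lacking PAFAH2 protein.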 The note with it: recombinant PAFAH2, FP-rhodamine activity probe, at 3.39 µM, stronger effect = higher value. In general terms: In fluorescence polarisation assays a small probe gives low polarisation when free and higher when bound to something large.
Consider `CSCCC(NC(=O)c1ccco1)C(=O)OCC(=O)Nc1ncc(Cl)c(C)c1Cl` (stereo unspecified), for which the inhibition – broadly, the change of the read-out against control, counted positive when it falls – is 0.63%.
Under `O=C(COC(=O)c1ncc(Cl)c(Cl)c1Cl)NCc1ccccc1` stands -0.64%; under `COc1cc2c(cc1O)C(SC)=NC(C)(C)C2`, 4.6%; under `CCCCn1c(O)c(N=NC(=O)Cn2c(C(F)(F)F)nc3ccccc32)c2ccccc21`, -3.07%.
For the compound `COc1ccc(C(=O)n2nc(-c3ccc(Cl)cc3)nc2N)cc1OC`, the inhibition is 3.15%.
Turning to `Clc1ccc(-c2nc3ccccn3c2CN2CCSCC2)cc1`, the inhibition was 3.86%.
Regarding `CCCCCNC(=O)C1c2ccccc2Oc2ccccc21`, the inhibition was -0.79%.
Under `COc1cccc(N(C(=O)c2snc(C(N)=O)c2N)C(C(=O)NCC2CCCO2)c2c[nH]c3ccccc23)c1` (stereo unspecified) stands -0.32%; under `CC(=O)N(C1=C(Cl)C(=O)c2ccccc2C1=O)c1ccc(C(=O)O)cc1`, 10.5%; under `O=C(COC(=O)c1cccs1)NCc1cccs1`, 44.2% (active).
Turning to `CC(OC(=O)c1c(F)cccc1F)C(=O)NCCC1=CCCCC1` (stereo unspecified), the inhibition was 8.3%.
Take `Cc1cc(=O)n(C)c(=O)n1CCCNc1ccccc1`: the inhibition was -0.72%.
For the compound `COCCNC(=O)/C(C#N)=C/c1cccc(OCc2ccccc2)c1`, the inhibition is 30.2% (active).
Under `O=C(CNC(=O)c1ccco1)OCC(=O)c1ccccc1` stands 4.2%; under `Cc1ccc(Cc2nnc(SCC(=O)Nc3ccccc3C)[nH]c2=O)cc1`, 6.57%; under `O=C(COC(=O)c1cccc(Cl)c1)Nc1ccc2[nH]c(=O)[nH]c2c1`, -4.35%.
Under `O=C(NCc1cccnc1)c1cccnc1Sc1ccc(Cl)cc1` stands 2.4%; under `CN(C)[C@@H]1C(=O)C(C(N)=O)=C(O)[C@@]2(O)C(=O)C3=C(O)c4c(O)ccc(Cl)c4[C@@H](O)[C@H]3C[C@@H]12`, 1.11%; under `CCN(CC)CCCC(C)n1c2nc(=O)[nH]c(=O)c-2nc2cc(Cl)ccc21` (stereo unspecified), 38.8% (active).
Under `O=C(C1CCN(Cc2ccc(Cl)cc2)CC1)N1CCN(Cc2ccc3c(c2)OCO3)CC1` stands 2.96%; under `COc1ccccc1C(=O)OCC(=O)Nc1cccc(S(=O)(=O)NC2=NCCCCC2)c1`, 12.3%; under `O=C1NCC(Nc2ccccc2)C(=O)N1` (stereo unspecified), 7.66%.
For the compound `O=C(NCc1ccccc1Cl)C1CCCO1` (stereo unspecified), the inhibition was 6.52%.
Under `Cc1ccc(Nc2c(F)c(F)c(F)c(F)c2C(=O)O)c(C)c1` stands 4.36%.
Under `Cc1cc(=O)oc2c3c(cc(OCC(=O)NCCC(=O)N[C@@H](C)C(=O)O)c12)OC(C)(C)CC3` stands 6.3%; under `O=C(Nc1ccc(N2CCOCC2)cc1)c1ccc(-c2ccccc2[N+](=O)[O-])o1`, -11.3%; under `CN(C)S(=O)(=O)c1cccc(NC(=O)COC(=O)/C=C/c2cccs2)c1`, 72.2% (active).
Under `CCOc1ccc(S(=O)(=O)N2CCC(C(=O)NCC(=O)Nc3cccc(Cl)c3C)CC2)cc1` stands 8.28%; under `Cc1ccc2c(c1)N(C(=O)CCC(=O)N1CCc3ccccc3C1)CCO2`, 1.77%.
As for `COc1ccccc1NC(=O)COC(=O)c1ccccc1SCC(=O)N1CCCC1`, the inhibition is 16.2%.
Under `COc1cccc(NC(=O)[C@H](Cc2c[nH]c3ccccc23)NC(=O)[C@@H]2Cc3ccccc3CN2)c1` stands 4.49%.
Under `CCS(=O)(=O)c1ccc(O)c(NC(=O)COc2ccc(Cl)cc2)c1` stands 75.6% (active); under `O=C(OCC(=O)c1cccs1)C1=COCCO1`, 17.6%; under `Cc1ccc(C)c(NC(=O)C2Cc3ccccc3CN2C(=O)OCc2ccccc2)c1` (stereo unspecified), 5.89%.
Under `Cc1cccc(NS(=O)(=O)c2ccc(C(=O)NCC(C)(C)N3CCOCC3)cc2)c1C` stands -5.69%.
For the compound `CC(CO)NCC12CC3CC(CC(C3)C1)C2` (stereo unspecified), the inhibition is -2.32%.
Under `O=C(OCC(=O)N1CCN(C(=O)c2ccco2)CC1)c1ccccc1Cc1ccccc1` stands 10.9%; under `O=C(Cn1nnc2ccccc2c1=O)NCc1ccc(Cl)cc1`, 4.44%; under `CCOc1ccc(NC(=O)c2ccc(NC(=O)COC(=O)c3ccc(NC(=O)CC#N)cc3)cc2)cc1`, -53.2%.
Consider `CCOc1ccccc1NC(=O)C1CCCN(C(=O)Nc2ccccc2)C1` (stereo unspecified), for which the inhibition was 8.64%.
Under `CC(=O)N1c2ccc(S(=O)(=O)N3CCC(C(=O)N4CCN(c5ccccc5)CC4)CC3)cc2CC1C` (stereo unspecified) stands -4.15%; under `Cc1cccc(C(=O)OCC(=O)Nc2sc3c(c2C#N)CCC3)c1`, 3.15%; under `COc1ccc(/C=N/N(C)C2=NS(=O)(=O)c3ccccc32)cc1OC`, 31.8% (active).
For the compound `CN1C(=O)[C@H]2[C@@H](/C=C/c3ccccc3)N3C(=O)CN(Cc4ccc(-c5ccccc5)cc4)C(=O)[C@@]3(C)[C@H]2C1=O`, the inhibition was 6.34%.
Under `COc1cccc2c1C(=O)c1c(O)c3c(c(O)c1C2=O)CC(O)(C(C)=NNC(=O)c1ccc(Cl)c(Cl)c1)CC3OC1CC(N)C(O)C(C)O1` (stereo unspecified) stands 49.5% (active).
Under `Cc1ccc(C)c(C(=O)COC(=O)Cn2[nH]c(=O)c3ccccc3c2=O)c1` stands -1.71%; under `CCC(C)NC(=O)C1c2ccccc2Oc2ccccc21` (stereo unspecified), -4.35%; under `Cc1onc(C(=O)NCc2ccc(F)cc2)c1[N+](=O)[O-]`, -3.19%.
Under `Cc1cc(C)c(C#N)c(Nc2cccc(Br)c2)n1` stands -4.25%; under `CCOc1ccc(CCNC(=O)C2=C(C)C(=O)OC23CCC(C)CC3)cc1OCC` (stereo unspecified), 5.73%; under `CCCC1OC23CCCCC2C(C#N)(C#N)C1(C#N)C(=N)O3` (stereo unspecified), 35.4% (active).
With `COc1ccc(-c2nnc(SCC(=O)Nc3cccnc3Cl)n2C)cc1`, the inhibition was 0.74%.
Under `CCOC(=O)CSc1nnc(NC(=O)c2cccc(S(=O)(=O)N3CCCC3)c2)s1` stands 1.53%; under `Cc1ccc(C(=O)NCC(=O)OCC(=O)NC2CCCCCCC2)cc1`, -6.95%; under `CC(=O)Nc1ccc(Nc2c([N+](=O)[O-])cc(S(C)(=O)=O)cc2[N+](=O)[O-])cc1`, 3.4%.
In the case of `O=C(c1ccc(=O)[nH]c1)N(Cc1ccco1)C1(C(=O)NC2CCCCC2)CCCCC1`, the inhibition was -0.52%.
As for `COc1ccc(CCNC(=O)COC(=O)/C=C/c2cccs2)cc1OC`, the inhibition was 6.71%.
Under `C/C(=N\OCC(=O)Nc1ccc(Br)cc1)c1cccs1` stands -0.72%; under `CC1CCc2c(c3ccccc3[nH]c2=O)O1` (stereo unspecified), -0.64%.
Under `O=C(/C=C/c1cccs1)c1cc(Cl)ccc1OC(=O)N1CCOCC1` stands 72.8% (active).
Under `O=C(C1CCN(S(=O)(=O)Cc2ccccc2)CC1)N1CCCc2ccccc21` stands -7.5%.
With `CC(C)(C)c1ccc(Cn2nnc3c(=O)[nH]c(C4CCCN(C(=O)c5ccco5)C4)nc32)cc1` (stereo unspecified), the inhibition was -1.16%.
Under `COc1ccc(S(=O)(=O)N2CCOCC2)cc1NC(=O)CSc1nnc(NC2CC2)s1` stands 3.17%.
Under `Cc1nnc(NC(=O)CSc2nccn2-c2cccc(C)c2C)s1` stands 6.92%; under `Cc1cnc(C(=O)OCC(=O)NCCCc2ccccc2)cn1`, 4.7%.
Under `Cc1ccc(/C=C/C(=O)O)cc1S(=O)(=O)N1CCC(Cc2ccccc2)CC1` stands 2.39%; under `Cc1cc(C(=O)NNC(=O)CCC2CCCCC2)c(C)o1`, 4.96%.
`O=C(COC(=O)c1ccc(F)cc1)Nc1ccc2c(c1)OCO2`: the inhibition was 81% (active).
Under `CC(C)(C)NC(=O)CSc1nnc(NC(=O)CCc2ccccc2)s1` stands 0.99%.
Take `Clc1ccc(CSc2nnc3c(n2)[nH]c2ccccc23)cc1`: the inhibition was -12.8%.
Under `Cn1c(NN)nc2sc3c(c2c1=O)CCC3` stands 4.91%.
Under `CN(C)S(=O)(=O)c1ccc(NC(=O)COC(=O)Cn2[nH]c(=O)c3ccccc3c2=O)cc1` stands 1.37%; under `O=C(CSCc1c(Cl)cccc1Cl)NN1C(=O)c2ccccc2C1=O`, 11.8%.
Under `CC(C)COC(=O)n1c(=O)oc2ccc(S(=O)(=O)N3CCCCC3)cc21` stands 67.9% (active); under `CCOC(=O)c1oc2c(CN3CCN(CCO)CC3)c(O)c(CC)cc2c(=O)c1-c1nc2ccccc2s1`, -4.68%.
With `CCOC(=O)c1ccc(NC(=O)CNC(=O)c2ccco2)cc1`, the inhibition is 1.1%.
Under `COc1ccc(C(=O)OCC(=O)NCCCc2ccccc2)cc1OC` stands 55.4% (active).
As for `COc1cccc(NC(=O)CN(C)C(=O)/C=C/c2cn(-c3ccccc3)nc2-c2cccs2)c1`, the inhibition was -54.5%.
Under `Cc1sc(NC(=O)c2ccc3ncsc3c2)c(C(N)=O)c1C` stands 1.28%.
Under `O=c1[nH]n(-c2ccc([N+](=O)[O-])cc2)c(=O)c2ccccc12` stands 32.5% (active); under `CC1=C(C(=O)OC2CCCCC2)C(c2ccccc2F)NC(=O)N1` (stereo unspecified), -4.88%.
Under `Cc1ccc(S(=O)(=O)N(C)C)cc1NC(=O)c1ccccc1Br` stands 1.28%; under `COc1cccc(C(=O)n2ccc(-c3cccs3)n2)c1`, 31.8% (active); under `CCCN(CC1CC1)C(=O)COC(=O)c1ccc(C)cc1O`, 6.82%.
Consider `CC1(C)CC(O)C(CCC(O)c2ccccc2)C(C)(C)N1` (stereo unspecified), for which the inhibition is 4.72%.
On to `COC(=O)c1ccc(S(=O)(=O)N2CCc3ccccc3C2)cc1`, for which the inhibition is -2.2%.
Under `Cc1ccc(/C=C/C(=O)OCC(=O)Nc2cccnc2Cl)cc1` stands 30.3% (active); under `CC(NC(=O)COC(=O)c1ccc2c(c1)OCO2)c1ccccc1` (stereo unspecified), 55% (active).
Under `O=C(COc1ccccc1O)NC1CCCC1` stands 1.1%.
Under `O=S(=O)(NC1CC1)c1ccc(Cl)cc1` stands 6.44%; under `CCCc1cc(=O)n2[nH]c(SCc3ccccc3)nc2n1`, 58.2% (active).
On to `COc1cc(/C=C/C(=O)OCC(=O)NCCCc2ccccc2)ccc1O`, for which the inhibition was 48.4% (active).
Under `CCOC(=O)C1=C(C)c2ccccc2OC1(C)C(=O)OCC` (stereo unspecified) stands 0.57%.
Consider `COc1ccccc1CNC(=O)COc1ccc(C)nc1[N+](=O)[O-]`, for which the inhibition is 4.79%.
Under `COc1ccccc1OCCCC(=O)Nc1ccc2c(c1)OCCO2` stands -0.62%; under `Cc1cc(C)cc(NC(=O)CCN2C(=O)c3ccccc3C2=O)c1`, -14%.

The values above are taken from PubChem BioAssay AID492956 (The Scripps Research Institute Molecular Screening Center, 2010).
